From article PMC4336329 (PLoS ONE, 2015)
In all, about 310,000 compounds went through this assay and about 14,000 (4.5%) showed an effect of 50% or more. The effect is printed as a negative number. The entries come from a sample that favours strong results as a whole.

Biological target: human ether-à-go-go-related gene (hERG) potassium channel (human, UniProt Q12809)
Assay: primary screen, population patch clamp on CHO cells stably expressing hERG; higher = less effect of the substance
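Further: peak tail current of the secondary pulse compared with the same well before compound.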

Chain of human ether-à-go-go-related gene (hERG) potassium channel (Q12809 whole entry, looked up): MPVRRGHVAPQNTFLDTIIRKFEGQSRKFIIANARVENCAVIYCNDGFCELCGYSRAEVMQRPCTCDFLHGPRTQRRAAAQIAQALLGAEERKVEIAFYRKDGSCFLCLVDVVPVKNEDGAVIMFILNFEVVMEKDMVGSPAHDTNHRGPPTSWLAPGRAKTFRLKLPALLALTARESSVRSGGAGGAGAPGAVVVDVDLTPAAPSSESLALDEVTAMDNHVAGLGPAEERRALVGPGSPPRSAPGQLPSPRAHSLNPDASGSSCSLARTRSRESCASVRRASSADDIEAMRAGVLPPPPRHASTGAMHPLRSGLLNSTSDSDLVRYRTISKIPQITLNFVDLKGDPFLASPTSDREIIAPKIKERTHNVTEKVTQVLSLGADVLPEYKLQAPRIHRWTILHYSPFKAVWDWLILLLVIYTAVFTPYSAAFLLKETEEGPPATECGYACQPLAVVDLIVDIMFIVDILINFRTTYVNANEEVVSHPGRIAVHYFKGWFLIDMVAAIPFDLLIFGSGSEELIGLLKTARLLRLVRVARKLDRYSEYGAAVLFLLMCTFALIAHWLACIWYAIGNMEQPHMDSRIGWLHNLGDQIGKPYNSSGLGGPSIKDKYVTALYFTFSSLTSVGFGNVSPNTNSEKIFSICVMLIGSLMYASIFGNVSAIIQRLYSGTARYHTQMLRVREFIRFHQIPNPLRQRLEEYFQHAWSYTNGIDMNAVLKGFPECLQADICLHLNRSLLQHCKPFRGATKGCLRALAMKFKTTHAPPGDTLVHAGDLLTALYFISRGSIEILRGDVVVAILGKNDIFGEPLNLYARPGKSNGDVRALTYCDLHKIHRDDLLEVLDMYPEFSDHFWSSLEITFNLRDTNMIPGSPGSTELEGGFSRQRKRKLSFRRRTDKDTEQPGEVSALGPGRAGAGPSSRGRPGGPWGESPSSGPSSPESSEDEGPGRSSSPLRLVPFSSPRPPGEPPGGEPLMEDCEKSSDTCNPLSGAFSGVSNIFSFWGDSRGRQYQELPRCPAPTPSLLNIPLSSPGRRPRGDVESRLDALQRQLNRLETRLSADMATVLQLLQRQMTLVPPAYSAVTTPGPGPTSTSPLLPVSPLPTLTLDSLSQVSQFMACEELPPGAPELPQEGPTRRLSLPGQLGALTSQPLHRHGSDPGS

First: Cn1c(CCCOc2ccc(Cl)cc2Cl)nnc1SCC(=O)Nc1cccc(F)c1
Second: CCN(CC(=O)Nc1cccc(F)c1)Cc1nc2ccccc2c(=O)[nH]1
The “hERG current change (%, negative = inhibition) at 10uM” value of the first is higher: -3.24% for the first, -31.7% for the second.

First: COC(=O)/C=C1\C(=O)N(c2nc3ccc(OC)cc3s2)C(=S)N1c1ccc(F)cc1
Second: CCN(CC(=O)NCc1ccc(F)cc1)Cc1nc2cc(Cl)ccc2c(=O)[nH]1
The “hERG current change (%, negative = inhibition) at 10uM” value of the first is higher: -7.23% for the first, -72.6% for the second.

First: CCOc1ccc(OCc2ccc(C(=O)N3CCc4ccccc4C3)o2)cc1
Second: CCn1cc(SCC(=O)N2CCc3ccccc32)c2ccccc21
The “hERG current change (%, negative = inhibition) at 10uM” value of the first is lower: -10.4% for the first, -1.74% for the second.

Going from `CC(=O)C[C@H]1c2cc(C(F)(F)F)ccc2S(=O)(=O)N1C1CCCC1` to `O=C(NCC1CCCN(C(=O)c2cccc(C(F)(F)F)c2)C1)c1ccc(F)cc1` (stereo not drawn), the “hERG current change (%, negative = inhibition) at 10uM” value rises from -12.1% to -8.13%.

Going from `CC(C)(O)C#Cc1ccc(CN2CCCC(CNC(=O)c3ccco3)C2)cc1` (stereo not drawn) to `CSc1cccc(CN2CCCC(CNC(=O)c3ccco3)C2)c1` (stereo not drawn), the “hERG current change (%, negative = inhibition) at 10uM” value falls from -10.9% to -91.9%.

Compared with `CSc1ccccc1C(=O)N1CCCC(CNC(=O)c2ccc(F)cc2)C1` (stereo not drawn), `CSc1cccc(CN2CCCC(CNC(=O)c3ccc(F)cc3)C2)c1` (stereo not drawn) is lower in “hERG current change (%, negative = inhibition) at 10uM” value: 15.3% for the first, -74.1% for the second.

Compared with `Cc1cc(CN2CCCC(CNC(=O)c3ccc(F)cc3)C2)cc(C)c1O` (stereo not drawn), `CSc1ccc(CN2CCCC(CNC(=O)c3ccc(F)cc3)C2)cc1` (stereo not drawn) is lower in “hERG current change (%, negative = inhibition) at 10uM” value: -24.1% for the first, -70.8% for the second.

First: O=C(NCC1CCCN(Cc2cccc(C(F)(F)F)c2)C1)c1ccc(F)cc1 (stereo not drawn)
Second: O=C(NCC1CCCN(Cc2cccc(OCCO)c2)C1)c1ccc(F)cc1 (stereo not drawn)
The “hERG current change (%, negative = inhibition) at 10uM” value of the first is lower: -58.2% for the first, -16.3% for the second.

Going from `CCCn1cc(CN2CCCC(CNC(=O)c3ccc(F)cc3)C2)c(C)n1` (stereo not drawn) to `O=C(NCC1CCCN(Cc2ccccc2F)C1)c1cccc(C(F)(F)F)c1` (stereo not drawn), the “hERG current change (%, negative = inhibition) at 10uM” value falls from -25.5% to -52.1%.

Going from `CCOCc1cc(CN2CCCC(CNC(=O)c3ccco3)C2)ccc1OC` (stereo not drawn) to `CN(C(=O)c1cccc(Cl)c1)C1CCCN(Cc2ccccc2F)C1` (stereo not drawn), the “hERG current change (%, negative = inhibition) at 10uM” value rises from -48.3% to 0.373%.

First: CCOC(=O)c1ccc(N=c2sc(C(=O)OC)cc(=O)n2CCCN2CCOCC2)cc1.Cl
Second: O=C(NCCCN1CCOCC1)C(=O)NCC1OCCN1S(=O)(=O)c1ccc(F)cc1 (stereo not drawn)
The “hERG current change (%, negative = inhibition) at 10uM” value of the first is lower: -16.9% for the first, -10.2% for the second.

Going from `CCN(CC(=O)Nc1c(F)cccc1F)C(=O)c1ccc(C2SCCS2)cc1` to `CCN(CC(=O)Nc1c(F)cccc1F)C(=O)CCc1nc2ccccc2c(=O)[nH]1`, the “hERG current change (%, negative = inhibition) at 10uM” value rises from 0.0972% to 8.25%.

Compared with `O=C(CCc1nnc(CCCCc2ccccc2)o1)N1CCN(CCO)CC1`, `CC(C)NC(=O)CCCc1cn(C)c2ccccc12` is higher in “hERG current change (%, negative = inhibition) at 10uM” value: -0.0459% for the first, 18.1% for the second.

First: Cc1cc(C)c(NC(=O)Cn2cc3c(n2)CCCC3)c(C)c1
Second: COc1ccc(C(=O)OCC(=O)Nc2c(C)cccc2C)cc1
The “hERG current change (%, negative = inhibition) at 10uM” value of the first is lower: 10.4% for the first, 17.4% for the second.

Going from `CSCC[C@H](NC(=O)OC(C)(C)C)C(=O)N/N=C/c1cc2ccc(C)cc2nc1Cl` to `CCN(CC(=O)Nc1cc(Cl)ccc1C)C(=O)CCc1nc2ccccc2c(=O)[nH]1`, the “hERG current change (%, negative = inhibition) at 10uM” value falls from -7.13% to -67.3%.

Compared with `COc1ccccc1N1CCN(C(=O)CNC(=O)c2cn(-c3ccccc3OC)c(=O)c3ccccc23)CC1`, `CN(Cc1nc2ccccc2c(=O)[nH]1)C(=O)COc1ccccc1Cc1ccccc1` is lower in “hERG current change (%, negative = inhibition) at 10uM” value: -15.6% for the first, -43.3% for the second.

Compared with `O=C(NC1CCCN(Cc2ccccc2F)C1)c1cccc(N2CCCC2=O)c1` (stereo not drawn), `O=c1c2ccccc2n2c(=S)[nH]nc2n1-c1ccccc1` is higher in “hERG current change (%, negative = inhibition) at 10uM” value: 4.16% for the first, 38.4% for the second.

First: CCOc1ccc(N)c(SSc2cc(OCC)ccc2N)c1
Second: CCOc1ccc(Cc2nn[nH]n2)cc1
The “hERG current change (%, negative = inhibition) at 10uM” value of the first is higher: 19.3% for the first, 9.6% for the second.

Compared with `O=C1c2ccccc2C(=O)C1(CO)c1ccc(OC(F)F)cc1`, `CCN(CC(=O)NCc1ccc(F)cc1)Cc1nc2ccccc2c(=O)[nH]1` is lower in “hERG current change (%, negative = inhibition) at 10uM” value: 18.3% for the first, -56.5% for the second.

Compared with `CCN(CC(=O)Nc1ccccc1C(F)(F)F)C(=O)CCc1nc2ccccc2c(=O)[nH]1`, `CCN(CC(=O)Nc1ccccc1SC)Cc1nc2ccccc2c(=O)[nH]1` is lower in “hERG current change (%, negative = inhibition) at 10uM” value: 12.5% for the first, -23.9% for the second.

Going from `CCN(CC(=O)NCCc1ccc(Cl)cc1)Cc1nc2ccccc2c(=O)[nH]1` to `CCN(CC(=O)NCCc1ccc(F)cc1)Cc1nc2ccccc2c(=O)[nH]1`, the “hERG current change (%, negative = inhibition) at 10uM” value rises from -53.3% to -50.7%.

Compared with `CN(Cc1nc2ccccc2c(=O)[nH]1)C(=O)c1ccccc1OCc1ccc(Cl)cc1`, `CN(C(=O)c1ccccc1OCc1ccc(Cl)cc1)c1ccccc1` is higher in “hERG current change (%, negative = inhibition) at 10uM” value: -58.2% for the first, -7.03% for the second.

Going from `CCN(CC(=O)NC(c1ccccc1)c1ccccc1)Cc1nc2ccccc2c(=O)[nH]1` to `CCN(CC(=O)NC(=O)NCc1ccccc1)Cc1nc2ccccc2c(=O)[nH]1`, the “hERG current change (%, negative = inhibition) at 10uM” value rises from -32.4% to -12.9%.

Compared with `O=C(O)CCC(=O)Nc1ccccc1C(=O)Nc1ccccc1`, `COC(=O)CCC(=O)Nc1ccccc1C(=O)Nc1ccccc1` is lower in “hERG current change (%, negative = inhibition) at 10uM” value: 15.6% for the first, 9.16% for the second.

Going from `CCN(CC)CCCCCC(=O)Nc1ccccc1C(=O)Nc1ccccc1` to `CCc1ccccc1NC(=O)CC(NCc1ccccc1)C(=O)O` (stereo not drawn), the “hERG current change (%, negative = inhibition) at 10uM” value rises from -55.8% to 22.5%.

Going from `CCN(CC(=O)NCCc1ccc(S(N)(=O)=O)cc1)Cc1nc2cc(OC)c(OC)cc2c(=O)[nH]1` to `CCN(CC(=O)NCCc1ccc(S(N)(=O)=O)cc1)Cc1nc2ccccc2c(=O)[nH]1`, the “hERG current change (%, negative = inhibition) at 10uM” value rises from 0.804% to 17.9%.

First: COc1ccc(NC(=O)CN2C(=O)C(C)Oc3ccccc32)c(OC)c1 (stereo not drawn)
Second: COCCN(CC(=O)Nc1cc(Cl)ccc1-n1cncn1)Cc1nc2ccccc2c(=O)[nH]1
The “hERG current change (%, negative = inhibition) at 10uM” value of the first is higher: -10.4% for the first, -43% for the second.

Compared with `Cc1nc(-c2ccccc2)sc1C1(C)CC(c2ccccc2F)=NO1` (stereo not drawn), `O=C(c1ccccc1)N(Cc1ccc(F)cc1)Cc1nc2ccccc2c(=O)[nH]1` is lower in “hERG current change (%, negative = inhibition) at 10uM” value: 1.13% for the first, -35% for the second.

Compared with `Cc1ccc(C2(c3ccc(C)cc3)CC2C(=O)Nc2ccc([N+](=O)[O-])cc2O)cc1` (stereo not drawn), `CCN(CC(=O)Nc1cc(Cl)ccc1-n1cncn1)Cc1nc2ccccc2c(=O)[nH]1` is lower in “hERG current change (%, negative = inhibition) at 10uM” value: -2.42% for the first, -60.3% for the second.

First: CC(C)N1CC(C(=O)O)CC1=O (stereo not drawn)
Second: Cn1c(CC(=O)Nc2ccccc2Cl)nnc1SCC(=O)NC1=NCCS1
The “hERG current change (%, negative = inhibition) at 10uM” value of the first is higher: 19% for the first, 14.7% for the second.

Compared with `CCN1C(=O)/C(=C/C2=Cc3ccccc3OC2C)SC1=S` (stereo not drawn), `CCNCc1nc2cc(Cl)ccc2c(=O)[nH]1.Cl` is lower in “hERG current change (%, negative = inhibition) at 10uM” value: 14.7% for the first, 4.64% for the second.

For `CCN(CC(=O)Nc1ccc2c(c1)OCCO2)Cc1nc2cc(Cl)ccc2c(=O)[nH]1`, the “hERG current change (%, negative = inhibition) at 10uM” value was -29%.
